# CYP2C9 inh: blockers of cytochrome P450 2C9 activity – biochemical, luminescence, ADME assay, primary screen; P11712; CYP2C9 Supersomes, luciferin-H conversion; inhibition, % at 5 µM; 20% of 96,000 active; AID 777, 2007;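 active = blocking of liver enzyme CYP2C9 beyond about 50% at 5 µM, limit read from the data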
# CYP2C19 act: human CYP2C19 activators, primary screen, biochemical, luminescence; activation factor at 5 µM; Cytochrome P450 2C19 (Homo sapiens), P33261; recombinant CYP2C19, luciferin-H EGE luminescence; hits give high values; 0 = fully inhibited enzyme, 1 = untreated enzyme; AID 1025, 2008; 96,000 tested, under 10 active;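 active = activation factor of at least 2 at 5 µM in the primary screen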;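 note: 0 = wells with 2.5 mM tranylcypromine and 1 = vehicle-only wells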
# Target sequence (P33261 whole entry, looked up): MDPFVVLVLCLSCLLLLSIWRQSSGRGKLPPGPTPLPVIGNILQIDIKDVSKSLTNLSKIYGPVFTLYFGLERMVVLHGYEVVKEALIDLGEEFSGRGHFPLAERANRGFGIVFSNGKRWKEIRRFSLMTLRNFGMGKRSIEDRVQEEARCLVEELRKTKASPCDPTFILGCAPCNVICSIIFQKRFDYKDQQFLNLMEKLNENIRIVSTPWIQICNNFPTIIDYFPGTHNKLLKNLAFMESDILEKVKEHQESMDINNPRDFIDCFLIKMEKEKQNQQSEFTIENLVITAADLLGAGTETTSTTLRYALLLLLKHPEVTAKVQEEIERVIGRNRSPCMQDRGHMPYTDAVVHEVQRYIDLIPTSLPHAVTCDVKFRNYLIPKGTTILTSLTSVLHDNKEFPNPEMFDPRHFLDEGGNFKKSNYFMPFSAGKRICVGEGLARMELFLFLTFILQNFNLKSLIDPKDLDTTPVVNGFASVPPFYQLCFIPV
# CYP2C9 activ: human CYP2C9 activators, primary screen, biochemical, luminescence; activation factor at 5 µM; 1.4% of 96,000 active; Cytochrome P450 2C9 (Homo sapiens), P11712; recombinant CYP2C9, luciferin-H conversion; hits give high values; factor 1 = untreated enzyme, 0 = blocked;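 active = activation factor of 2 or more for CYP2C9 at a 5 µM dose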;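 note: 0 = sulfaphenazole-blocked wells and 1 = vehicle-only wells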
# CYP2C19 inhib: blockers of cytochrome P450 2C19 activity – biochemical, luminescence, ADME assay, primary screen; P33261; CYP2C19 Supersomes, luciferin-H EGE luminescence, 30 min; inhibition, % at 5 µM; 21% of 96,000 active;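 active = CYP2C19 inhibition above a set limit at 5 µM in the primary screen, cut at about 50% in these data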;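 note: plate controls were negative control wells for no effect and 2.5 mM tranylcypromine positive control for full effect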
# Active calls of the source: *. The list is not random: actives were taken first. Their share in the collection is about 31%.
SMILES,CYP2C9 inh,CYP2C19 act,CYP2C9 activ,CYP2C19 inhib
S=c1[nH]cc(-c2ccccc2)n1-c1ccccc1,78*,0.2,0.2,79*
Cc1sc2nc(SCc3nc4ccccc4[nH]3)n(Cc3ccco3)c(=O)c2c1C,78*,0.8,0.2,17
CC(=O)NC(C)C(=O)OCC(=O)Nc1ccc(Br)cc1 (stereo not drawn),16,0.5,0.8,54*
COc1cnn(-c2ccccc2)c(=O)c1SCc1ccc(Cl)cc1Cl,47,0.3,0.5,67*
CCN1C(=O)c2cccc3c(S(=O)(=O)NCCc4c[nH]c5ccccc45)ccc1c23,84*,0.4,0.2,63*
O=C(CCCn1c(=O)oc2ccccc21)N1CCc2ccccc2C1,-1,0.2,1,75*
COCCN(C(=O)Cc1cccs1)C(C(=O)NCc1ccc(OC)cc1)c1ccccc1 (stereo not drawn),17,0.9,0.8,14
Cc1nc2cccc(C)n2c(=O)c1Cl,-14,1,1.1,1
CCCCc1ccc(S(=O)(=O)Nc2cc(C)on2)cc1,96*,0.6,0,44
CCCCc1noc2c1/C(=N\O)CC(c1ccccc1)C2 (stereo not drawn),77*,0.5,0.2,48
COc1cc(NC(=O)c2ccco2)c(OC)cc1NC(=O)CSc1ncc(-c2ccc(F)cc2)[nH]1,0,1,1,-4
CCCS(=O)(=O)N1CCC(C(=O)NCC2CCCO2)CC1 (stereo not drawn),-4,1,1,-4
Cc1ccc(NC(=O)CCNS(=O)(=O)c2ccc3c(c2)oc(=O)n3C)cc1,4,1,1,4
CC(C)(C)c1ccc(Oc2cccc(C3CC(=O)C(C4NCCc5ccccc54)C(=O)C3n3cncn3)c2)cc1 (stereo not drawn),34,1.1,0.7,-8
Cc1ccc(C)c(S(=O)(=O)N2CCN(C(=O)c3cnccn3)CC2)c1,51*,0.5,0.5,51*
O=C(CCCSc1nc2sc3c(c2c(=O)[nH]1)CCC3)NCCO,16,0.9,0.8,6
Cc1cccc(N2C(=O)CSC2c2cccnc2)c1 (stereo not drawn),4,0.7,1,26
COc1ccc(NC(=O)C2CCN(Cc3cnn(-c4ccccc4)c3-n3cccc3)CC2)cc1OC,41,0.9,0.6,8
O=C(CCSc1nc(-c2ccco2)cc(C(F)(F)F)n1)NCCc1ccccc1,51*,0.6,0.5,39
O=C(CSc1nnc(-c2cccnc2)o1)c1cc2ccccc2oc1=O,70*,1,0.3,0
CCOC(=O)c1oc2cc(O)ccc2c(=O)c1-c1ccc(OC)cc1,36,0.5,0.6,46
COc1ccc(C2N(c3ccc(OC)cc3)C(=O)C3CCCN32)cc1 (stereo not drawn),40,0.9,0.6,10
Cc1cccc(-c2c3c(=O)n(C)c(=O)n(C)c3cn2C2CCCCC2)c1,22,0.7,0.8,35
Cc1nc(NC(=S)NC(=O)c2cccs2)sc1C(=O)N(C)C,30,0.8,0.7,19
NC(=O)Cc1c[nH]c2cccc(O)c12,1,1,1,0
SMILES,CYP2C9 inh,CYP2C19 act,CYP2C9 activ,CYP2C19 inhib
O=C(NC1CC2CCCC(C1)N2Cc1ccco1)NC12CC3CC(CC(C3)C1)C2 (stereo not drawn),-5,1.2,1.1,-20
COC(=O)C1=C(C)NC(C)=C(C(=O)OC)C1C(=O)OCC(=O)N1c2ccccc2CC1C (stereo not drawn),93*,0.1,0.1,86*
CN1C(=O)N(C)C2C1NC(=O)N2C (stereo not drawn),-13,1.1,1.1,-12
Cc1cc2cc(CNC(=O)c3ccc4c(c3)OCO4)ccc2[nH]1,12,0.6,0.9,42
Cc1occc1C(=O)Nc1cccc(C(=O)O)c1,41,0.3,0.6,71*
Cc1ccc(C(C(=O)NCc2ccc(F)cc2)N(C(=O)c2csnn2)C2CC2)o1 (stereo not drawn),38,0.6,0.6,39
CCCn1nc2cc(C(=O)NCc3ccc(C)cc3)ccc2c1OC,7,1,0.9,3
CC1(C)COC(c2cccn2Cc2ccc(F)cc2Cl)=N1,18,1,0.8,0
COc1ccc(N2C(=O)CC(N(Cc3ccc(S(N)(=O)=O)cc3)C(C)=O)C2=O)cc1 (stereo not drawn),-14,1.1,1.1,-8
CCOC(=O)c1cc(-c2cc3ccccc3o2)nc2c1c(=O)[nH]c(=O)n2CCOC,8,0.8,0.9,20
COc1ccc(CC(=O)NC2=NCCS2)cc1,0,0.2,1,76*
N/C(Cc1ccc(Cl)cc1Cl)=N\OC(=O)c1cccs1,44,0.5,0.6,54*
COc1ccc2c(c1)nc(SCC(=O)c1ccc(Br)s1)n2C,51*,0.3,0.5,72*
CCN1C(=O)CC(N2CCN(CC(=O)NC(C)C)CC2)C1=O (stereo not drawn),9,1.1,0.9,-8
CCOc1cc(C)nc(N2CCN(C3CCCCC3)CC2)n1,42,0.4,0.6,62*
COC(=O)c1ccc(-c2ccc(CNCC(O)c3ccccc3)o2)cc1 (stereo not drawn),28,0.4,0.7,60*
Cc1cccc(NC(=O)c2cc3n(n2)C(C(F)(F)F)CC(c2ccc4c(c2)OCO4)N3)c1 (stereo not drawn),87*,0.6,0.1,39
O=C(Nc1ccc2c(c1)OCCO2)c1ccc(NC(=O)C2CCCO2)cc1 (stereo not drawn),23,0.7,0.8,29
CCCn1cnc2c(c1=O)c1nc3ccccc3nc1n2CCC1=CCCCC1,58*,0.2,0.4,84*
CCOc1ccc(OCC)c(-c2c(=O)n(OCc3ccc(C(C)(C)C)cc3)c3ccccc3[n+]2[O-])c1,52*,0.1,0.5,88*
O=C(Cn1cnc([N+](=O)[O-])n1)N/N=C/c1ccccc1O,5,1,1,-1
CCNc1nc(NCC)nc(OCCOC(=O)c2ccccc2)n1,28,0.5,0.7,51*
COc1ccc(C(=O)NCCCN2CCOCC2)cc1OC,3,1,1,4
CCOc1cc(N2CCOCC2)c(OCC)cc1NC(=O)CSc1cccc[n+]1[O-],33,1,0.7,2
CC(=O)Nc1ccc(S(=O)(=O)Nc2ccc(S(=O)(=O)N3CCCCCC3)cc2)cc1,82*,0.9,0.2,14
O=S1(=O)C=CC(Nc2cccc(Cl)c2)C1 (stereo not drawn),71*,0.8,0.3,18
CC(=O)Nc1ccc(OCC(O)CN2CCN(c3cc(Cl)ccc3C)CC2)cc1 (stereo not drawn),61*,0.2,0.4,84*
O=C(O)C1C2C=CC(O2)C1C(=O)NCc1ccccc1Br (stereo not drawn),18,0.9,0.8,7

# Compound activity (PubChem)
